About 360 (15%) of roughly 2,400 compounds were called active. Not shown: some 5% with an inconclusive outcome. Only a sample is shown. Measured potencies and affinities stand elsewhere. A number with no mark means an inactive call.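 Rule for the calls: active = falling-signal curve with half-maximal concentration at or below ten times the top tested dose; inconclusive = flat fit at 30 to 70% inhibition, or poor fit; inactive = signal rise, flat within 30%, or potency beyond limit.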
Test: dox-induced RFP signal loss in R4-3T3 cells – cell-based, NIH3T3 R4, HSE-GFP and Tet-On RFP, cherry-pick, set 3, dose response (AID 493085);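 note: cells heat shocked 2 h at 42 °C with doxycycline to induce reporters; 0% = neutral control wells and -100% = didemnin B control at 400 nM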
Settings: NIH3T3 R4 HSE-GFP/Tet-RFP reporter, fluorescence, 48 h; series mostly up to 19.5 µM; activity change, negative = inhibition: at the top concentration

Compound	activity change, negative = inhibition [%]
COc1cc2cc(CN(C(=O)NC3CCCCC3)C3CCCC3)c(=O)[nH]c2cc1OC	-6.25
COc1ccc(/C=N/NC(=O)CN(C)S(=O)(=O)c2ccc(NC(C)=O)cc2)cc1	0.548
CCOC(=O)c1c(C)n(C)c2ccc(OC)c(NC(=O)CN3CCSCC3)c12	9.61
COc1ccc(C(=O)C2CCCN(Cc3ccc(NC(C)=O)cc3)C2)cc1OC (stereo unspecified)	-0.992
Nc1nc(Cl)nc2c1ncn2C1CC(O)C(CO)O1 (stereo unspecified)	-2.61
Cc1oc(-c2cc3c(cc2Cl)OCO3)nc1CN1CCCC1c1ccc(F)cc1 (stereo unspecified)	1.85
Cc1c(Cl)cccc1NC(=O)CS(=O)(=O)c1ccccc1	11.7
CC(C)n1cc(/C=N/Nc2ccc(C(=O)O)cc2)c2ccccc21	-12
CCOC(=O)N1CCN(C(=O)C2CCN(Cc3ccc(OC)cc3OC)CC2)CC1	3
COc1cccc(-c2cccc(NC(=O)C3CCN(Cc4ccon4)CC3)c2)c1	-3.89
Cc1ccnc(NS(=O)(=O)c2ccc(NC(=O)COc3ccccc3)cc2)n1	5.48
Cc1nc(C(=O)NNC(=O)c2cccc(Cl)c2)c(C(F)(F)F)o1	5.05
O=C(Cc1ccccc1)Nc1nc2ccccc2s1	0.496
O=C(COc1ccccc1C(=O)O)Nc1ccc(SC(F)F)cc1	-6.52
N/C(CC(=O)Nc1ccc(F)cc1)=N\O	-0.505
Cc1ccccc1C(=O)Nc1nnc(CC(=O)N/N=C/c2ccco2)s1	25.1

Compound	activity change, negative = inhibition [%]
Cc1cc(C)nc(NC(=O)COc2cc(Cl)cc(Cl)c2)n1	-6.63
COc1cccc(CC(=O)N[C@@H](CCSC)c2nc3ccccc3[nH]2)c1	-6.15
CCOc1ccc(N=C(NN)c2ccc3ccccc3n2)cc1	-3.17
Cc1ccc(S(=O)(=O)c2ccc(Oc3ccccc3)cc2)cc1	-13.6
O=[N+]([O-])c1ccccc1Nc1cccnc1	-3.4
O=C(NCc1ccccc1)C1CCCN(S(=O)(=O)c2cccc3nsnc23)C1 (stereo unspecified)	-0.54
Nc1nc(NCc2ccco2)nc(NC2CCCCC2)c1[N+](=O)[O-]	-2.76
Cc1nc2sc3c(NCc4ccco4)ncnc3c2c2c1COC(C)(C)C2	-16.8
CC(C)CCc1c(O)nc(SCC(=O)N2CCCCCC2)[nH]c1=O	0.398
O=C(O)COc1ccc(/C=N/NC(=O)c2ccccc2Br)cc1	-6.35
CCCc1cc(=O)oc2cc(C)cc(OCC(=O)NCCCn3ccnc3)c12	-7.06
O=C(CC(Nc1ccccc1Cl)C(=O)OCC(=O)c1cccs1)c1ccccc1 (stereo unspecified)	20.8
COc1ccc2oc(=O)c(N3C(=O)c4ccccc4C3=O)cc2c1	-15.4
COc1cc(C2NC(=O)NC(C)=C2C(=O)OCC2CCCO2)ccc1O (stereo unspecified)	1.41
CC1(C)CC(NCc2ccc3c(c2)OCO3)CCO1 (stereo unspecified)	3.89
